# Laboratory results as given in the supplement of paper PMC4466140.
# Columns and labels:
# Assay in all cases: SPOT peptide array binding signal intensity (averaged, normalized) (arbitrary units (background-subtracted, floor 0; scale differs between SH3 domains)); higher = stronger binding of the SH3 domain to the peptide
# [1] = biological target: AgAbp1
# Protocol: (§1)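 GST-tagged SH3 domains from S. cerevisiae (Sc), A. gossypii (Ag), C. albicans (Ca) and S. pombe (Sp) were incubated at 10 ug/ml overnight at 4 C on cellulose SPOT membranes carrying 292 synthetic 15-mer peptides mined from the S. cerevisiae proteome (cysteines replaced by serines). Binding was detected with anti-GST antibody, HRP secondary and chemiluminescence, quantified with Genespotter, and reported as normalized spot intensities averaged over biological replicates.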
# [2] = biological target: AgBbc1
# Protocol: as §1
# [3] = biological target: AgBem1-D1
# Protocol: as §1
# [4] = biological target: AgBzz1-D1
# Protocol: as §1
# [5] = biological target: AgBzz1-D2
# Protocol: as §1
# [6] = biological target: AgCyk3
# Protocol: as §1
# [7] = biological target: AgFus1
# Protocol: as §1
# [8] = biological target: AgHof1
# Protocol: as §1
# [9] = biological target: AgHse1
# Protocol: as §1
# [10] = biological target: AgLsb1
# Protocol: as §1
# [11] = biological target: AgLsb4
# Protocol: as §1
# [12] = biological target: AgMyo5
# Protocol: as §1
# [13] = biological target: AgNbp2
# Protocol: as §1
# [14] = biological target: AgRvs167
# Protocol: as §1
# [15] = biological target: AgSho1
# Protocol: as §1
# [16] = biological target: AgSla1-D1-D2
# Protocol: as §1
# [17] = biological target: AgSla1-D3
# Protocol: as §1
# [18] = biological target: CaAbp1-D1
# Protocol: as §1
# [19] = biological target: CaAbp1-D2
# Protocol: as §1
# [20] = biological target: CaBbc1
# Protocol: as §1
# [21] = biological target: CaBem1-D1
# Protocol: as §1
# [22] = biological target: CaBzz1-D1
# Protocol: as §1
# [23] = biological target: CaBzz1-D2
# Protocol: as §1
# [24] = biological target: CaCyk3
# Protocol: as §1
# [25] = biological target: CaFus1
# Protocol: as §1
# [26] = biological target: CaHof1
# Protocol: as §1
# [27] = biological target: CaHse1
# Protocol: as §1
# [28] = biological target: CaLsb1
# Protocol: as §1
# [29] = biological target: CaLsb4
# Protocol: as §1
# [30] = biological target: CaMyo5
# Protocol: as §1
# [31] = biological target: CaNbp2
# Protocol: as §1
# [32] = biological target: CaRvs167
# Protocol: as §1
# [33] = biological target: CaRvs167-3
# Protocol: as §1
# [34] = biological target: CaSho1
# Protocol: as §1
# [35] = biological target: CaSla1-D1-D2
# Protocol: as §1
# [36] = biological target: CaSla1-D3
# Protocol: as §1
# [37] = biological target: ScAbp1
# Protocol: as §1
# [38] = biological target: ScBbc1
# Protocol: as §1
# [39] = biological target: ScBem1-D1
# Protocol: as §1
# [40] = biological target: ScBzz1-D1
# Protocol: as §1
# [41] = biological target: ScBzz1-D2
# Protocol: as §1
# [42] = biological target: ScCyk3
# Protocol: as §1
# [43] = biological target: ScFus1
# Protocol: as §1
# [44] = biological target: ScHof1
# Protocol: as §1
# [45] = biological target: ScHse1
# Protocol: as §1
# [46] = biological target: ScLsb1
# Protocol: as §1
# [47] = biological target: ScLsb2
# Protocol: as §1
# [48] = biological target: ScLsb3
# Protocol: as §1
# [49] = biological target: ScLsb4
# Protocol: as §1
# [50] = biological target: ScMyo3
# Protocol: as §1
# [51] = biological target: ScMyo5
# Protocol: as §1
# [52] = biological target: ScNbp2
# Protocol: as §1
# [53] = biological target: ScPex13
# Protocol: as §1
# [54] = biological target: ScRvs167
# Protocol: as §1
# [55] = biological target: ScSho1
# Protocol: as §1
# [56] = biological target: ScSla1-D1-D2
# Protocol: as §1
# [57] = biological target: ScSla1-D3
# Protocol: as §1
# [58] = biological target: SpAbp1-D1
# Protocol: as §1
# [59] = biological target: SpBbc1
# Protocol: as §1
# [60] = biological target: SpBzz1-D1
# Protocol: as §1
# [61] = biological target: SpBzz1-D2
# Protocol: as §1
# [62] = biological target: SpCyk3
# Protocol: as §1
# [63] = biological target: SpHof1
# Protocol: as §1
# [64] = biological target: SpHof1-2
# Protocol: as §1
# [65] = biological target: SpHof1-3
# Protocol: as §1
# [66] = biological target: SpHse1
# Protocol: as §1
# [67] = biological target: SpLsb1
# Protocol: as §1
# [68] = biological target: SpLsb4
# Protocol: as §1
# [69] = biological target: SpMyo1
# Protocol: as §1
# [70] = biological target: SpNbp2
# Protocol: as §1
# [71] = biological target: SpPex13
# Protocol: as §1
# [72] = biological target: SpRvs167
# Protocol: as §1
# [73] = biological target: SpSla1-D1-D2
# Protocol: as §1
# [74] = biological target: SpSla1-D3
# Protocol: as §1
binder,measurement,setting,value
KRKRFNLLLPKPYLT,SPOT peptide array binding signal intensity,[1],46
same,SPOT peptide array binding signal intensity,[2],16.5
same,SPOT peptide array binding signal intensity,[3],136
same,SPOT peptide array binding signal intensity,[4],33
same,SPOT peptide array binding signal intensity,[5],19.5
same,SPOT peptide array binding signal intensity,[6],3
same,SPOT peptide array binding signal intensity,[7],356
same,SPOT peptide array binding signal intensity,[8],49.5
same,SPOT peptide array binding signal intensity,[9],745
same,SPOT peptide array binding signal intensity,[10],14.5
same,SPOT peptide array binding signal intensity,[11],104
same,SPOT peptide array binding signal intensity,[12],0.75
same,SPOT peptide array binding signal intensity,[13],99
same,SPOT peptide array binding signal intensity,[14],6.17
same,SPOT peptide array binding signal intensity,[15],58
same,SPOT peptide array binding signal intensity,[16],578
same,SPOT peptide array binding signal intensity,[17],4
same,SPOT peptide array binding signal intensity,[18],458
same,SPOT peptide array binding signal intensity,[19],418
same,SPOT peptide array binding signal intensity,[20],39.5
same,SPOT peptide array binding signal intensity,[21],31
same,SPOT peptide array binding signal intensity,[22],28
same,SPOT peptide array binding signal intensity,[23],46.5
same,SPOT peptide array binding signal intensity,[24],5
same,SPOT peptide array binding signal intensity,[25],548
same,SPOT peptide array binding signal intensity,[26],1.5
same,SPOT peptide array binding signal intensity,[27],25.5
same,SPOT peptide array binding signal intensity,[28],8
same,SPOT peptide array binding signal intensity,[29],43.5
same,SPOT peptide array binding signal intensity,[30],1
same,SPOT peptide array binding signal intensity,[31],192
same,SPOT peptide array binding signal intensity,[32],8.5
same,SPOT peptide array binding signal intensity,[33],692
same,SPOT peptide array binding signal intensity,[34],592
same,SPOT peptide array binding signal intensity,[35],1
same,SPOT peptide array binding signal intensity,[36],6.5
same,SPOT peptide array binding signal intensity,[37],24
same,SPOT peptide array binding signal intensity,[38],6
same,SPOT peptide array binding signal intensity,[39],22
same,SPOT peptide array binding signal intensity,[40],3
same,SPOT peptide array binding signal intensity,[41],40
same,SPOT peptide array binding signal intensity,[42],58
same,SPOT peptide array binding signal intensity,[43],570
same,SPOT peptide array binding signal intensity,[44],≤ 0
same,SPOT peptide array binding signal intensity,[45],1210
same,SPOT peptide array binding signal intensity,[46],34.8
same,SPOT peptide array binding signal intensity,[47],8.5
same,SPOT peptide array binding signal intensity,[48],114
same,SPOT peptide array binding signal intensity,[49],10
same,SPOT peptide array binding signal intensity,[50],1.5
same,SPOT peptide array binding signal intensity,[51],0.5
same,SPOT peptide array binding signal intensity,[52],158
same,SPOT peptide array binding signal intensity,[53],0.75
same,SPOT peptide array binding signal intensity,[54],5
same,SPOT peptide array binding signal intensity,[55],474
same,SPOT peptide array binding signal intensity,[56],96
same,SPOT peptide array binding signal intensity,[57],2.75
same,SPOT peptide array binding signal intensity,[58],146
same,SPOT peptide array binding signal intensity,[59],10.8
same,SPOT peptide array binding signal intensity,[60],94.5
same,SPOT peptide array binding signal intensity,[61],≤ 0
same,SPOT peptide array binding signal intensity,[62],4
same,SPOT peptide array binding signal intensity,[63],136
same,SPOT peptide array binding signal intensity,[64],32.5
same,SPOT peptide array binding signal intensity,[65],403
same,SPOT peptide array binding signal intensity,[66],366
same,SPOT peptide array binding signal intensity,[67],3.75
same,SPOT peptide array binding signal intensity,[68],47
same,SPOT peptide array binding signal intensity,[69],2.5
same,SPOT peptide array binding signal intensity,[70],492
same,SPOT peptide array binding signal intensity,[71],8.5
same,SPOT peptide array binding signal intensity,[72],12.7
same,SPOT peptide array binding signal intensity,[73],3
same,SPOT peptide array binding signal intensity,[74],16.5
PKMLPIPSKPTLFDL,SPOT peptide array binding signal intensity,[31],303
same,SPOT peptide array binding signal intensity,[32],47
same,SPOT peptide array binding signal intensity,[33],≤ 0
same,SPOT peptide array binding signal intensity,[34],1680
same,SPOT peptide array binding signal intensity,[35],188
same,SPOT peptide array binding signal intensity,[36],116
same,SPOT peptide array binding signal intensity,[37],14
same,SPOT peptide array binding signal intensity,[38],0.5
same,SPOT peptide array binding signal intensity,[39],≤ 0
same,SPOT peptide array binding signal intensity,[40],9
same,SPOT peptide array binding signal intensity,[41],22
same,SPOT peptide array binding signal intensity,[42],3
same,SPOT peptide array binding signal intensity,[43],405
same,SPOT peptide array binding signal intensity,[44],≤ 0
same,SPOT peptide array binding signal intensity,[45],73.5
same,SPOT peptide array binding signal intensity,[46],11.5
same,SPOT peptide array binding signal intensity,[47],≤ 0
same,SPOT peptide array binding signal intensity,[48],172
same,SPOT peptide array binding signal intensity,[49],80
same,SPOT peptide array binding signal intensity,[50],0.5
same,SPOT peptide array binding signal intensity,[51],2
same,SPOT peptide array binding signal intensity,[52],240
same,SPOT peptide array binding signal intensity,[53],229
same,SPOT peptide array binding signal intensity,[54],30.5
same,SPOT peptide array binding signal intensity,[55],673
same,SPOT peptide array binding signal intensity,[56],179
same,SPOT peptide array binding signal intensity,[57],374
same,SPOT peptide array binding signal intensity,[58],286
same,SPOT peptide array binding signal intensity,[59],0.5
same,SPOT peptide array binding signal intensity,[60],426
same,SPOT peptide array binding signal intensity,[61],20.5
same,SPOT peptide array binding signal intensity,[62],≤ 0
same,SPOT peptide array binding signal intensity,[63],154
same,SPOT peptide array binding signal intensity,[64],410
same,SPOT peptide array binding signal intensity,[65],433
same,SPOT peptide array binding signal intensity,[66],136
same,SPOT peptide array binding signal intensity,[67],15.5
same,SPOT peptide array binding signal intensity,[68],402
same,SPOT peptide array binding signal intensity,[69],82
same,SPOT peptide array binding signal intensity,[70],55.5
same,SPOT peptide array binding signal intensity,[71],39.5
same,SPOT peptide array binding signal intensity,[72],45.3
same,SPOT peptide array binding signal intensity,[73],12
same,SPOT peptide array binding signal intensity,[74],132
